# According to ChEMBL document CHEMBL3988442, “University of Dundee, Small-Polar-MMV Screening Library” (2021):
# Target: AMP-activated protein kinase, AMPK (Homo sapiens) (UniProt P54646+O43741+P54619+Q9UGJ0+Q9Y478+Q13131+Q9UGI9)
# Assay: AMP-dependent Kinase enzyme assay. An in vitro enzyme assay that detects ADP turnover that is directly proportional to AMPK activity. This uses naive AMPK that is activated during the assay with MK-8722
# Assay type: functional
# Design: scale not given: direction of the effect not stated beside the values
# Details: 30 µM
row,SMILES,Percent Effect [%]
1,NC(=O)C1CCN(c2ncccc2C(=O)N2CCc3ccccc32)C1 (configuration not stated),2.58
2,Cc1cc(N2CCCC(N(C)C)C2)n2nccc2n1 (configuration not stated),1.81
3,CN1CC2(CCN(C(=O)CCCOCc3ccccc3)C2)OC1=O (configuration not stated),9.85
4,CN(CCCOc1ccccc1Cl)C(=O)CN1CCNC1=O,10.2
5,CC(C)c1nnc2n1CCN(Cc1cc(Cl)c3c(c1)OCO3)C2,8.76
6,CCCn1ccnc1-c1cccc(NC2CCOC2)c1 (configuration not stated),1.21
7,O=S(=O)(NCCCn1cncn1)c1ccc2c(c1)CCO2,4.51
8,COc1ccc(Br)cc1S(=O)(=O)N(C)Cc1ccc(N(C)C)cc1,-1.52
9,Cc1cc(CN(C)Cc2csc(-c3cccs3)n2)n[nH]1,6.79
10,COC1CCN(c2ccc(F)cc2CN(C)C(C)C(N)=O)CC1 (configuration not stated),8.56
11,Cc1cnn(CCCNC(=O)NC(C)C(=O)Nc2ccccc2)c1 (configuration not stated),4.78
12,CC(C(=O)NCC(C)(C)c1ccc(Br)cc1)n1cncn1 (configuration not stated),0.177
